Compound activity from PubChem.
S-ASM inh = Inhibitors of Secretory Acid Sphingomyelinase (S-ASM): qHTS; placental ASM, HMU-PC fluorogenic substrate, 60 min; Potency, µM (series often up to 57.5 µM), inactives show at the highest dose activity change, negative = inhibition, most hits filed as inhibitors; Sphingomyelin phosphodiesterase (Homo sapiens), P17405; AID 504937, 2011; 340,000 compounds, 0.006% hits; also: potency is read from the fitted curve at half-maximal effect
Target sequence (P17405 47-631 limits assumed): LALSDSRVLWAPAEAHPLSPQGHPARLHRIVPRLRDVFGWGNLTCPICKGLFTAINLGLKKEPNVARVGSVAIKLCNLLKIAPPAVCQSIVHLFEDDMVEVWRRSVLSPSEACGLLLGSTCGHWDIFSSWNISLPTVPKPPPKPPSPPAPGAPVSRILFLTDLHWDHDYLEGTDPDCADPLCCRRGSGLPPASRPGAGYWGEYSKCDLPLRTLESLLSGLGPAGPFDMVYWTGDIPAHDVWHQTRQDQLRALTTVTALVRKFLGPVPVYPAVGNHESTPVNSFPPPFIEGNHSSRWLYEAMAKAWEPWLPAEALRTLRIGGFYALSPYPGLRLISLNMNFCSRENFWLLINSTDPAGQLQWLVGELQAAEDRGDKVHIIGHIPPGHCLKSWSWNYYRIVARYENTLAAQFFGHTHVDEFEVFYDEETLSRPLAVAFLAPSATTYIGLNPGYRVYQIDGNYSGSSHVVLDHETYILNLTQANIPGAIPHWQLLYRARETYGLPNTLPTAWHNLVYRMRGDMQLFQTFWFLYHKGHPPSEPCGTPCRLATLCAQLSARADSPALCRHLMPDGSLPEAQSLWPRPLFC
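Human placenta-derived ASM preincubated with compound 10 min at room temperature, then reacted with 9 uM (final) fluorogenic HMU-PC substrate for 60 min at 37 C. Stop solution raises pH to 10; fluorescence read at Ex 386/Em 447 nm.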
DT40 TDP1 CPT = qHTS for Inhibitors of human tyrosyl-DNA phosphodiesterase 1 (TDP1): qHTS in cells in presence of CPT; chicken DT40 Tdp1-/-;hTDP1 cells + 20 nM CPT, ATP luminescence, 48 h; AID 686979, 2013; Potency, µM (highest dose often 46.2 µM), for the others: at the highest dose activity change, negative = growth inhibition, usual class: inhibitors; 420,000 compounds, 12% hits; also: potency is read from the fitted curve at half-maximal effect; % is scaled to controls: 0 for no effect and ±100 for the full control effect; nearly all actives have a fitted effect of over 55% in size
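Chicken DT40 Tdp1-/- cells complemented with human TDP1, 400 cells/well, exposed to compounds plus 20 nM camptothecin for at least 48 h at 37 C; viability read as ATP content by CellTiter-Glo luminescence.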
HepG2 tox = qHTS for Inhibitors of TGF-b: Cytotox Counterscreen. HepG2 CAGA-GFP viability, ATP luminescence, 18 h. Potency, µM (top dose mostly 46.1 µM), for inactives: at the top dose activity change, negative = cytotoxicity, usual class: cytotoxic. 410,000 compounds, 0.76% hits. AID 588856, 2011; also: potency is read from the fitted curve at half-maximal effect
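HepG2 CAGA-GFP cells (1000/well, DMEM with 1% FBS) received compound, then TGF-beta at 500 pg/mL final, and were incubated 18 hours at 37 degrees C. Viability was read by CellTiter-Glo luminescence. Media-only wells were set as complete cell-killing and DMSO as no toxicity.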
IL1B secr inh = qHTS for Inhibitors of Inflammasome Signaling: IL-1-beta AlphaLISA Primary Screen; THP-1 LPS/ATP IL-1B secretion, AlphaLISA, 16 h; hits give low values; activity change, % at 57.5 µM; 360,000 compounds, 4.7% hits; AID 743279, 2014; in the data active = activity change below about -50%; inconclusive = mostly about -30% to -49%; also: % is scaled to controls: 0 for no effect and ±100 for the full control effect
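Secreted IL-1B measured by AlphaLISA bead assay after 16 h compound exposure of THP-1 cells; compounds (final up to 57.5 uM) added 1 h before LPS (250 ng/mL) and ATP (1.25 mM) stimulation; lower signal means less secretion.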
TDP1 cell noCPT = qHTS for Inhibitors of human tyrosyl-DNA phosphodiesterase 1 (TDP1): qHTS in cells in absence of CPT. DT40 Tdp1-/- hTDP1 cells, no CPT, ATP luminescence, 48 h. Potency, µM (series often up to 46.2 µM), for inactives: at the highest dose activity change, negative = growth inhibition, hits mostly inhibitors. 420,000 compounds, 15% hits; also: potency is read from the fitted curve at half-maximal effect; % is scaled to controls: 0 for no effect and ±100 for the full control effect; nearly all actives have a fitted effect of over 55% in size
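Chicken DT40 Tdp1-/- cells complemented with human TDP1, screened without camptothecin (DMSO vehicle only), 400 cells/well. Compounds pin-transferred, cells incubated at 37 °C for at least 48 hr. Growth read as ATP-dependent luminescence (CellTiter-Glo, 30 min at RT).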
TGFb SMAD3 inh = qHTS for Inhibitors of TGF-b; HepG2 CAGA-GFP TGF-b/SMAD3 reporter, GFP fluorescence, 18 h; TGF-beta stimulated, 500 pg/mL final; Potency, µM (highest dose often 46.1 µM), without a hit: top-dose activity, negative = inhibition, actives largely listed as inhibitors; 410,000 compounds, 1.2% hits; AID 588855, 2011; also: potency is read from the fitted curve at half-maximal effect; % is scaled to controls: 0 for no effect and ±100 for the full control effect; nearly all actives have a fitted effect of over 65% in size
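Cell-based qHTS in HEPG2 carrying a CAGA-GFP Smad reporter; compounds added before 500 pg/mL final TGF-beta, 18 h incubation at 37 degrees C, GFP fluorescence quantified per cell by imaging cytometry.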
* marks the source's active call; other numbers are inactive results; i = inactive; ? = inconclusive; . = no result given. Sampled rows, rich in hits. Any-hit rate of the full collection: about 19%. Unless noted, calls follow the shape of the dose curve; as a rule, active = well fitted curve in the direction sought with a large enough effect; inconclusive = small, poorly fitted or top-dose-only effect, or another doubt; inactive = no such curve, though single readings can be large; an effect the other way counts as inactive or inconclusive.

SMILES	S-ASM inh	DT40 TDP1 CPT	HepG2 tox	IL1B secr inh	TDP1 cell noCPT	TGFb SMAD3 inh
COc1ccc(-c2sc3ccccc3c2C#CCO)cc1	12.4%	-13.4%	-20.1%	9.8	-9.2%	?
O=S(=O)(Nc1ccc(-c2ccc(N3CCCCC3)nn2)cc1)c1ccc(OC(F)(F)F)cc1	.	?	-18.6%	.	16.4µM*	?
COc1cc(/C=C(/C#N)C(=O)NCCc2c[nH]c3ccccc23)ccc1OCc1ccccc1F	39.3%	11.6µM*	-20.7%	9.6	?	0.8%
COc1ccc(-c2cc(C(F)(F)F)nc(N3CCOCC3)n2)cc1OC	29.4%	?	-27.5%	-18.9	10.3µM*	8.9%
Cc1ccc2nc3sc(C(=O)N4CCCc5ccccc54)c(N)c3cc2c1	?	?	-11.8%	23.8	14.6µM*	5.3%
O=C(Nc1ccc(-c2nc3ccccc3[nH]2)cc1)C1CCCO1 (stereo unspecified)	0.0%	18.4µM*	7.08µM*	-15.1	14.6µM*	7.2%
O=C(COC(=O)c1ccc2[nH]c3c(c2c1)CCCC3)Nc1ccccc1Cl	-0.6%	-6.9%	-4.7%	22.5	0.4%	0.7%
Cc1c(CNC2CCCCCC2)c(C(=O)O)c(C)n1Cc1ccc(F)cc1	.	5.2%	18.7%	.	-10.9%	-11.2%
CCN(CC)S(=O)(=O)c1ccc(OC)c(NS(=O)(=O)Cc2ccccc2)c1	1.9%	-0.6%	-19.2%	-4.6	-3.4%	0.4%
O=C(/C=C/c1ccccc1)Nc1cccc(C(=O)NCCCCc2ccccc2)c1	-5.2%	?	-8.8%	22.0	18.4µM*	2.4%
CN(C)c1oc(-c2ccccc2Cl)nc1S(=O)(=O)c1ccccc1	-1.7%	?	-33.2%	-17.2	20.6µM*	-11.2%
CC(C)CNS(=O)(=O)c1ccc(CCC(=O)Nc2cc(Cl)ccc2Oc2ccccc2)cc1	1.6%	?	-18.7%	?	?	-1.6%
CCOC(=O)c1cc2c(ccn2C)n1CC(=O)N1CCN(c2ccc(F)cc2)CC1	-3.6%	0.7%	1.9%	-1.9	-9.7%	5.4%
Cc1ccc(OCC(=O)OC2=C(C(=O)c3ccccc3)N(C)S(=O)(=O)c3ccccc32)cc1	.	?	5.5%	.	4.11µM*	-3.1%
COCCn1ccc2c(OCC(=O)Nc3cccc(OC)c3)cccc2c1=O	.	?	-5.4%	.	14.6µM*	-6.2%
CC(C)C[C@H]1CN([C@@H](CC(C)C)CN2CCC[C@H]2CN2C(=O)C(=O)NC[C@@H]2Cc2ccc(O)cc2)C(=O)C(=O)N1CC1CCCCC1	.	?	.	30.3	29.1µM*	.
Cc1ccc(Cl)cc1N1CCN(S(=O)(=O)c2ccc3[nH]c4c(c3c2)CCCCC4)CC1	.	.	-29.3%	.	.	-28.4%
CCC(C)[C@H](NC(=O)N1CC(=O)Nc2ccccc21)C(=O)Nc1ccccc1C (stereo partly specified)	1.3%	16.4µM*	-1.9%	22.5	?	-8.6%
COc1cc(C(=O)OCC(=O)N2CCN(C(C)=O)CC2)ccc1OCC(C)C	-1.3%	8.4%	14.0%	18.3	-5.6%	-2.5%
CC(=O)Nc1ccc(NS(=O)(=O)c2ccc3c(c2)oc(=O)n3C)cc1	-2.5%	0.3%	-14.8%	-2.2	-0.5%	-0.8%
O=C(CCCCCn1c(=S)[nH]c2cc3c(cc2c1=O)OCO3)N1CCN(C2CCCCC2)CC1	-1.5%	?	-51.7%	-73.7*	?	?
COc1ccccc1C(=O)NC(=S)/C=C1/N(C)c2ccccc2C1(C)C	-11.6%	?	-3.3%	?	?	22.4µM*
O=C(NCCN1C(=O)S/C(=C\c2ccc(F)cc2)C1=O)c1cccc(S(=O)(=O)N2CCOCC2)c1	-6.4%	23.1µM*	-29.0%	0.0	16.4µM*	?
Cn1c(-c2ccc3c(c2)OCO3)cnc1NCc1ccc(Cl)cc1	-3.2%	?	-11.0%	0.0	18.4µM*	-19.1%
CN(C)c1ccc(CNC(=O)CCCN2C(=O)CCn3nc(-c4cn(C)c5ccccc45)cc32)cc1	.	?	-2.5%	.	-19.4%	-17.2%
SMILES	S-ASM inh	DT40 TDP1 CPT	HepG2 tox	IL1B secr inh	TDP1 cell noCPT	TGFb SMAD3 inh
COc1ccccc1N1CCN(C(=O)C2CCN(S(=O)(=O)c3ccccc3)CC2)CC1	2.3%	-18.5%	3.1%	9.3	-18.8%	-6.6%
O=C(CN1CCN(S(=O)(=O)c2ccc(F)cc2)CC1)Nc1ccc(Cl)c(C(F)(F)F)c1	-11.1%	18.4µM*	-6.9%	-59.7*	9.2µM*	?
CCN(CC)CCNC(=O)C1CCCN(c2nnc(C)c3c(C)n(-c4ccc(Cl)cc4)nc23)C1 (stereo unspecified)	.	?	-16.5%	.	?	-14.2%
CCCc1nc2ccc(Cl)cn2c1Cc1ccccc1OC	.	7.31µM*	-31.1%	10.0	11.6µM*	?
COc1cc2c(C#CCCCO)c(-c3ccsc3)oc(=O)c2cc1OC	31.4%	23.1µM*	-12.5%	-20.7	9.2µM*	-9.5%
COc1cc(-c2nnc(SCC(=O)N3CCCc4ccccc43)o2)cc(OC)c1OC	.	?	-21.9%	.	23.1µM*	1.7%
O=C(Nc1nnc(-c2ccc3c(c2)CCCC3)o1)c1c(F)cccc1F	0.2%	10.4%	-11.5%	3.2	-19.0%	3.2%
COc1ccc(N2CCN(CC(=O)c3c(C)n(C)c4ccc(OC)cc34)CC2)cc1	-0.3%	18.4µM*	-23.1%	.	23.1µM*	-3.4%
COc1ccc(S(=O)(=O)N2CCCC(C(=O)NCc3cccnc3)C2)cc1C (stereo unspecified)	.	-23.6%	3.6%	-5.0	-29.2%	1.9%
CCCOc1ccc(C(=O)N(Cc2cccs2)C2CCS(=O)(=O)C2)cc1 (stereo unspecified)	0.6%	?	0.0%	i	?	0.0%
O=C(NCCN1C(=O)S/C(=C\c2ccc(Cl)c(Cl)c2)C1=O)C1COc2ccccc2O1 (stereo unspecified)	-14.6%	?	-1.8%	-56.3*	?	?
CC(=O)N1CCCc2cc(S(=O)(=O)NCc3ccccc3Cl)ccc21	.	?	-34.7%	.	?	-27.1%
